These results are taken from PubChem BioAssay (Tox21).

Test [1] can be described thus: qHTS RealTime-Glo MT Cell Viability Assay in HEK293 cells - 0 hour (AID 1224880). Note: top concentration of the series differs between compounds; nearly all actives have a fitted effect of over 45% in size. The procedure, abridged: (§1)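 Kinetic, non-lysing viability readout. Seed HEK293 (600/well) with reagent, incubate 5 h at 37 C/5% CO2, pin 23 nL compound in DMSO, incubate at 37 C, read luminescence at 0, 8, 16, 24, 32, 40 h.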
The nature of test [2]: A CellTox Green Cytotoxicity Assay to monitor cytotoxicity in HEK293 cells - 32 hour (AID 1224881). Note: nearly all actives have a fitted effect of over 40% in size. Note: potency is the fitted concentration of half-maximal effect. An outline of the steps:
(§2)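 Real-time, in one plate: 600 HEK293 cells/well with dead-cell DNA dye, pinned compound after 5 h, 37 C incubation over 40 h; viable cells give no appreciable fluorescence.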

The nature of test [3]: A CellTox Green Cytotoxicity Assay to monitor cytotoxicity in HepG2 cells - 0 hour (AID 1224882). Note: nearly all actives have a fitted effect of over 35% in size. An outline of the steps: (§3)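 Cytotoxicity was tracked as dead-cell DNA fluorescence in HepG2 cells treated with test compounds at 37 C; each time-point value comes from one kinetic series spanning 0, 8, 16, 24, 32 and 40 h.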
Test [4] can be described thus: A CellTox Green Cytotoxicity Assay to monitor cytotoxicity in HepG2 cells - 32 hour (AID 1224883). Note: nearly all actives have a fitted effect of over 50% in size. The procedure, abridged: as §3
The nature of test [5]: A CellTox Green Cytotoxicity Assay to monitor cytotoxicity in HEK293 cells - 8 hour (AID 1224884). Note: nearly all actives have a fitted effect of over 35% in size. The procedure, abridged: as §2
A short description of test [6]: qHTS RealTime-Glo MT Cell Viability Assay in HepG2 cells - 16 hour (AID 1224885). Note: nearly all actives have a fitted effect of over 50% in size. The procedure, abridged: (§4)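 Real-time, nonlytic viability: 600 HepG2 cells/well mixed with NanoLuc enzyme plus prosubstrate; 5 h settle, compound (DMSO) added by pintool; luminescence monitored over 40 h at 37 C.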
(In general: In qHTS, concentration-response curves come from the screen itself.)

The nature of test [7]: qHTS RealTime-Glo MT Cell Viability Assay in HEK293 cells - 24 hour (AID 1224886). Note: nearly all actives have a fitted effect of over 50% in size. Note: potency is the fitted concentration of half-maximal effect. The procedure, abridged:
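Cells + reagent dispensed (600 cells/well, HEK293) → 5 h at 37 C/5% CO2 → 23 nL compound in DMSO pinned → 40 h at 37 C → luminescence read at 0, 8, 16, 24, 32, 40 h.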

A short description of test [8]: qHTS RealTime-Glo MT Cell Viability Assay in HEK293 cells - 8 hour (AID 1224887). Note: nearly all actives have a fitted effect of over 50% in size. Note: potency is the fitted concentration of half-maximal effect. An outline of the steps:
as §1

Test [9] can be described thus: qHTS RealTime-Glo MT Cell Viability Assay in HepG2 cells - 0 hour (AID 1224889). Note: nearly all actives have a fitted effect of over 50% in size. The procedure, abridged: as §4
Test [10] is described as follows: qHTS assay to identify small molecule antagonists of the estrogen receptor alpha (ER-alpha) signaling pathway using the BG1 cell line in the presence of 0.1 nM 17-beta-estradiol - cell viability counter screen (AID 1259241). Note: nearly all actives have a fitted effect of over 40% in size. The procedure, abridged: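 Cytotoxicity counter-screen: live-cell protease activity measured by fluorescence (30 min reagent step) in the same wells. Cells were VM7Luc4E2 with endogenous ER-alpha and ERE-driven luciferase, treated 22 hr at 37C alongside 0.1 nM 17beta-estradiol final.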

Test [11] can be described thus: qHTS assay to identify small molecule antagonists of the androgen receptor (AR) signaling pathway using the MDA cell line in the presence of 0.5 nM R1881 - cell viability counter screen (AID 1259242). Note: nearly all actives have a fitted effect of over 45% in size. The procedure, abridged:
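Cells seeded at 3,000/well and allowed 5 hr at 37C, 0% CO2 before compound transfer and R1881 (0.5 nM final) addition; 16 hr later, live-cell protease fluorescence indicated cytotoxicity.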

For test [12], the target named is Estrogen receptor (Homo sapiens) (UniProt P03372). The test is described as follows: qHTS assay to identify small molecule antagonists of the estrogen receptor alpha (ER-alpha) signaling pathway using the BG1 cell line in the presence of 0.1 nM 17-beta-estradiol (AID 1259244). Note: nearly all actives have a fitted effect of over 50% in size. The procedure, abridged:
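Luciferase signal from VM7Luc4E2 ERE-reporter cells, co-dosed with test compound and 0.1 nM final 17beta-estradiol for 22 h, read with ONE-Glo.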

Test [13] is described as follows: qHTS assay to identify small molecule phospholipidosis (PLD) inducers (AID 1259344; active = well fitted curve in the direction sought with a large enough effect; an effect the other way counts as inactive or inconclusive; note: potency is the fitted concentration of half-maximal effect). An outline of the steps:
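Accumulated phospholipid, stained red by LipidTOX during 24 h compound treatment of HepG2 cells at 37 C, is quantified from images as pit number and intensity, normalised per cell using Hoechst-stained nuclei.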

A short description of test [14]: qHTS assay to identify small molecule HDAC inhibitors (AID 1259364).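 Note: wild-type HCT-116 cells with endogenous class I/II HDAC activity; top concentration of the series differs between compounds; nearly all actives have a fitted effect of over 45% in size.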 The procedure, abridged: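 HCT-116 wt cells, 1,500/well, overnight attach. Compounds (DMSO) 2 h, 37 °C. HDAC-Glo I/II, 30 min RT. Luminescence.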
Test [15] can be described thus: qHTS assay to identify small molecule HDAC inhibitors - cell viability counter screen (AID 1259365). An outline of the steps:
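CellTiter-Glo luminescence (30 min, room temperature) reported viability after a 2 h compound exposure at 37 C. Cells: wild-type HCT-116, 1,500 per well, seeded the night before.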

Test [16] in a line: qHTS assay to identify small molecule agonists of the sonic hedgehog signaling (Shh) pathway - cell viability counter screen (AID 1259366). Note: nearly all actives have a fitted effect of over 50% in size. Note: potency is the fitted concentration of half-maximal effect. The procedure, abridged:
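Cytotoxicity counter screen: CellTiter-Fluor reagent added after 23 h compound exposure, then 1 h at 37C and fluorescence read. Cells were 3T3 Gli1-Luc, seeded 2,000 per well and dosed 4 h post-plating.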

A short description of test [17]: qHTS assay to identify small molecule antagonists of the sonic hedgehog signaling (Shh) pathway - cell viability counter screen (AID 1259367). Note: nearly all actives have a fitted effect of over 55% in size. Note: potency is the fitted concentration of half-maximal effect. The procedure, abridged:
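CellTiter-Fluor signal in conditioned medium-stimulated 3T3 Gli1-Luc cells, 23 hr compound exposure, 37C.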

A short description of test [18]: A CellTox Green Cytotoxicity Assay to monitor cytotoxicity in HEK293 cells - 16 hour (AID 1224888). Note: nearly all actives have a fitted effect of over 35% in size. The procedure, abridged: as §2
Test [19] can be described thus: A CellTox Green Cytotoxicity Assay to monitor cytotoxicity in HepG2 cells - 8 hour (AID 1224890). Note: nearly all actives have a fitted effect of over 45% in size. An outline of the steps:
as §3

For test [20], the target named is Androgen receptor (Homo sapiens) (UniProt P10275). Nature of the test: qHTS assay to identify small molecule antagonists of the androgen receptor (AR) signaling pathway using the MDA cell line in the presence of 0.5 nM R1881 (AID 1259243). Note: nearly all actives have a fitted effect of over 50% in size. An outline of the steps:
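Luminescence from an AR/GR-responsive MMTV-luciferase construct in MDA-kb2 breast carcinoma cells, read 30 min after ONE-Glo, following 16 hr co-treatment with compounds and 0.5 nM R1881.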

Inconclusive results are not listed. The source holds several records for some structures; these can differ, active in one and inactive in another. The source made the active and inactive calls. Unless noted, calls come from the whole dose curve; as a rule, active = well fitted curve in the direction sought with a large enough effect in the repeat runs; inconclusive = weak or mixed curves; inactive = no such curve, though single readings can be large; an effect the other way counts as inactive or inconclusive.

Estrogen receptor (Homo sapiens), sequence (P03372 whole entry, looked up): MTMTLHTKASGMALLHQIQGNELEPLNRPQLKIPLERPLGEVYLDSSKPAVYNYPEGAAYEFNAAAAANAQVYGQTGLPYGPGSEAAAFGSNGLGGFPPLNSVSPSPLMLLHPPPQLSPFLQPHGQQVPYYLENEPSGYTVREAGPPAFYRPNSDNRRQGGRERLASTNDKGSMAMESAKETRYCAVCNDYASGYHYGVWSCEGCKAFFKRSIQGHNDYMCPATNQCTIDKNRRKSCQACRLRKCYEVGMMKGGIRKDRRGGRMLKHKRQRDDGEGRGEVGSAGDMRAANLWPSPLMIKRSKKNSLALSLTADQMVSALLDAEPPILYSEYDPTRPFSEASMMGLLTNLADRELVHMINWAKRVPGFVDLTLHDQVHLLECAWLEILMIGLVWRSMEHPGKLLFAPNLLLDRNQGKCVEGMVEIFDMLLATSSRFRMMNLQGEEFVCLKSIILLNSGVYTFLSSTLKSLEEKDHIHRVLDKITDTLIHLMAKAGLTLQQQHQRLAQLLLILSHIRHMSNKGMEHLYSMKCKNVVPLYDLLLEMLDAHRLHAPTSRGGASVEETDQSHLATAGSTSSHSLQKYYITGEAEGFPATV
Androgen receptor (Homo sapiens), sequence (P10275 whole entry, looked up): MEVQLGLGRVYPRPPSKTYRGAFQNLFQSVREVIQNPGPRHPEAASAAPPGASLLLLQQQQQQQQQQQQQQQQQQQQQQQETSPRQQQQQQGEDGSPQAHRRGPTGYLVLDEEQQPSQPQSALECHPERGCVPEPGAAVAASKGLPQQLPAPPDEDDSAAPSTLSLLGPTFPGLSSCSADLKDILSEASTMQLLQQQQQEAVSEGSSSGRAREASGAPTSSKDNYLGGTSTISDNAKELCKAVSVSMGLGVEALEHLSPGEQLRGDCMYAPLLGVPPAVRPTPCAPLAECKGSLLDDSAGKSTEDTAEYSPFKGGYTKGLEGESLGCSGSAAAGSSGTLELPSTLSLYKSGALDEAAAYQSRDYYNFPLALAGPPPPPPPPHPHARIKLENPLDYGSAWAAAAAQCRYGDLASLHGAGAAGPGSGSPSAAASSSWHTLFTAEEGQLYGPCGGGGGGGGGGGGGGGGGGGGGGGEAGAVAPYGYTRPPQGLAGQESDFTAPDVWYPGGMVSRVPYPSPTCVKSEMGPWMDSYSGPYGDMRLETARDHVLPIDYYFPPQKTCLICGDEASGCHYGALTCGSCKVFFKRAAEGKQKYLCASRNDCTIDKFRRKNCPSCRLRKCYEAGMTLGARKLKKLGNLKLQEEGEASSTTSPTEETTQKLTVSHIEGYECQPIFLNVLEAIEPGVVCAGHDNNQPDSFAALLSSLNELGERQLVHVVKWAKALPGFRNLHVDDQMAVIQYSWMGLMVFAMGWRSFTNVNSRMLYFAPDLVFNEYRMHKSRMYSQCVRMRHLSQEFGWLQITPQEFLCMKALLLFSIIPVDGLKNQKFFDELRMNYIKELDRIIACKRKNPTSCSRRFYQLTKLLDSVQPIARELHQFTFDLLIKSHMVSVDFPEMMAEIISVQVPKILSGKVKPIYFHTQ

`ClC1=C(Cl)C2(Cl)C(CBr)CC1(Cl)C2(Cl)Cl` (centres undefined): the compound was classed as inactive in test [1], in [3], in test [9], in [10] and in [15]. Besides, the Potency in [2] was 54.9 µM (active) and inactive; in [7] it was 49 µM (active) and inactive; in test [8] it was 43.6 µM (active) and inactive. For the same compound, the Potency entry in test [4], in [5], in test [6], in test [11], in [12] and in [13] was “inactive” each time. The Potency result in test [14], in [16] and in [17] was “inactive” each time.

Turning to `CC(O)CCl` (centres undefined), the compound was classed as inactive in test [1], in [3], in [9], in test [10] and in test [15]. Besides, the Potency entry in test [2], in test [5], in test [6], in test [7], in test [8] and in test [18] was “inactive” in each case. The Potency entry in test [19], in test [11], in [12] and in test [14] was “inactive” throughout.

For `CC[C@@H](CO)NC(=O)[C@@H]1C=C2c3cccc4[nH]cc(c34)C[C@H]2N(C)C1`, the result in [1], in test [9], in test [10] and in test [15] was inactive. Also, the Potency entry in test [2], in test [4], in [5], in test [6], in test [7] and in test [8] was “inactive” each time. For the same compound, the Potency result in test [18], in test [19], in test [11], in test [20], in test [12] and in test [13] was “inactive” each time. Moreover, the Potency entry in test [14], in test [16] and in test [17] was “inactive” in each case.

In the case of `CCC(C)(C#N)N=NC(C)(C#N)CC` (centres undefined), the call in [1], in test [3], in [9], in test [10] and in test [15] was inactive. Further, the Potency entry in test [2], in test [5], in test [6], in test [7], in test [8] and in test [18] was “inactive” in each case. Also, the Potency entry in test [19], in [11], in [12], in [14], in test [16] and in [17] was “inactive” each time.

For `NC1(c2ccccc2)CCCCC1`, the call in [1], in [3], in [9], in test [10] and in test [15] was inactive. In addition, the Potency entry in [2], in test [5], in test [6], in [7], in test [8] and in test [18] was “inactive” each time. For the same compound, the Potency entry in test [19], in test [11], in [12] and in [14] was “inactive” throughout. For the same compound, the results for the Potency in test [13], in test [16] and in test [17] were 8.91 µM (active), 30.4 µM (active) and 27.1 µM (active), respectively.

For `C(COCC1CO1)OCC1CO1` (centres undefined), the result in [1], in test [3], in [9], in test [10] and in test [15] was inactive. Also, the Potency result in test [2], in test [5], in test [6], in [7], in test [8] and in test [18] was “inactive” throughout. Moreover, the Potency entry in test [11], in test [12], in test [14] and in test [16] was “inactive” each time.

As for `CCC(=O)OC1(c2ccccc2)CCN(C)CC1`, the result in test [1], in test [3], in test [9], in test [10] and in [15] was inactive. For the same compound, the Potency entry in [2], in test [4], in test [5], in [6], in [7] and in test [8] was “inactive” each time. Besides, the Potency entry in test [11], in test [13], in test [14], in [16] and in test [17] was “inactive” throughout.

Turning to `COC(=O)c1ccc(CBr)cc1`, the result in test [1], in test [3], in test [9], in test [10] and in test [15] was inactive. For the same compound, the Potency entry in [2], in [5], in test [6], in [7], in [8] and in test [18] was “inactive” throughout. The Potency result in test [19], in [11], in [20], in test [12], in test [16] and in [17] was “inactive” in each case.
